# The sample as a whole holds a higher share of hits than the screen did.
# AMPAR-TARP mod: modulators of GluA2-stargazin AMPA receptor complexes, primary screen, cell-based, membrane potential dye; 3.5% of 40,000 active; calls only at 30 µM; HEK293 GluA2+stargazin, membrane potential dye (FDSS), glutamate EC50; hits were called plate by plate, in both directions; Voltage-dependent calcium channel gamma-2 subunit (Mus musculus) + Glutamate receptor 2 …;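 active means any of four per-well response measures lying three or more SD from its plate-wide compound average, in either direction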
# GIRK2 act: activators of NPY4-receptor-primed GIRK2 channels, summary, cell-based, HEK293, thallium flux | G protein-activated inward rectifier potassium channel 2 (Homo sapiens), P48051 | HEK293 GIRK2/NPY4 cells, thallium flux fluorescence | activation (% efficacy), % for hits at 37.5 µM | 34,000 tested, under 10 active | AID 1259324, 2017;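 active means primary screen hit, no activity in plain HEK293 cells, and in GIRK2-only cells above 5% efficacy rising with concentration; inactive means the rest, including fluorescent compounds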;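 further: efficacy is normalized control-subtracted fluorescence 15 s after thallium addition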
# Target sequence (P48051 whole entry, looked up): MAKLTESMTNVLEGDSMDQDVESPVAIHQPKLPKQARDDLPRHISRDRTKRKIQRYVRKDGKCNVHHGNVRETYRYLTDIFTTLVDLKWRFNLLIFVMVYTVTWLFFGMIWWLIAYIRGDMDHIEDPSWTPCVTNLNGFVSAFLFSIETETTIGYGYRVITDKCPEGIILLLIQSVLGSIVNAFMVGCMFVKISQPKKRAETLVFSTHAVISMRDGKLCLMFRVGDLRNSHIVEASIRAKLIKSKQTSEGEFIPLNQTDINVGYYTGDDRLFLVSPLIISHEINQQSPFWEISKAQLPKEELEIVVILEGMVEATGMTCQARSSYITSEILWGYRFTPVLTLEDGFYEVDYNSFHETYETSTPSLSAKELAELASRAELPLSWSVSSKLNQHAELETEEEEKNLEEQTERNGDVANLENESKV
# Calls only; . = inactive; / = no result given; + = active, no number.
SMILES,AMPAR-TARP mod,GIRK2 act
CCCN1C(=O)/C(=C/c2ccc(N3CCCC3)cc2)NC1=S,+,/
Cn1c(C(F)(F)F)nn(CCNC(=O)C2(c3ccc(Cl)cc3)CCCC2)c1=O,.,.
C=CCN1CC(c2nc3ccccc3n2CC(O)COc2c(C)cccc2C)CC1=O (stereo not given),+,.
COc1ccc(F)cc1S(=O)(=O)Nc1ccc(-c2ccc(=O)n(C)n2)cc1,.,.
CN1CC(c2nc3ccccc3n2CCCc2ccccc2)CC1=O (stereo not given),.,/
C=CCN1CC(c2nc3ccccc3n2Cc2cc(C)ccc2C)CC1=O (stereo not given),+,/
NC(=O)c1ccsc1NC(=O)C1CCN(S(=O)(=O)c2ccc(Cl)cc2)CC1,+,.
COC(=O)c1sccc1S(=O)(=O)Nc1ccc(C)cc1Cl,.,/
COc1ccccc1CNC(=O)CCc1csc(NC(=O)c2ccc(Cl)cc2)n1,+,.
COCCn1c(N)c(S(=O)(=O)c2ccc(Cl)cc2)c2nc3ccccc3nc21,.,.
CCc1ccccc1NC(=O)C(=O)NCCc1ccc(Cl)cc1,.,.
O=C(NCc1cccs1)C(=O)Nc1ccc2c(c1)OCCO2,.,.
CC(=O)c1cccc(NC(=O)c2ccc(=O)n(Cc3cccc([N+](=O)[O-])c3)c2)c1,+,.
COc1ccc(OC)c(-c2ccc(=O)n(Cc3ccc([N+](=O)[O-])cc3)n2)c1,+,.
O=C(C1c2ccccc2Oc2ccccc21)N1CCN(c2ccc(-c3ccncc3)nn2)CC1,+,.
CC1CN(C)CCN1CC1CCN(C(=O)CCCc2ccccc2)CC1 (stereo not given),.,.
COc1ccc(S(=O)(=O)CC(=O)Nc2nc3ccc([N+](=O)[O-])cc3s2)cc1,.,.
COc1cccc(C(CNC(=O)Nc2ccc(Cl)cc2)N2CCOCC2)c1 (stereo not given),+,.
COc1ccc(-c2ccc(N3CCN(C(=O)c4ccccc4F)CC3)nn2)cc1OC,.,.
CC(=O)Nc1ccc(S(=O)(=O)Nc2ccc3c(c2)N(C(=O)C2CC2)CC3)cc1,.,.
CCOc1ccccc1C(=O)N1CCN(c2ncnc3c2nnn3-c2ccc(OC)cc2)CC1,+,/
Cc1ccc(-c2nn(CCC(=O)N3CCN(Cc4ccccc4)CC3)c(=O)c3ccccc23)cc1,.,/
COc1ccc(NC(=O)Cn2cc(-c3nc(-c4cccc(F)c4)no3)c(=O)c3ccc(C)nc32)cc1,.,.
CCCN(CCC)S(=O)(=O)c1ccc(C(=O)Nc2nnc(-c3cc(C)n(C)n3)o2)cc1,.,.
Cc1c(C)n2c3c(=O)n(Cc4ccc(F)cc4)c(=O)n(C)c3nc2n1CCCN(C)C,+,.
SMILES,AMPAR-TARP mod,GIRK2 act
Cc1cc(C)n(-c2nc3c(c(=O)n(CCN4CCOCC4)c(=O)n3C)n2C(C)C)n1,.,.
Cc1ccc(-c2nnc(CN3CCN(Cc4ccccc4)CC3)o2)cc1,.,.
O=C(CNS(=O)(=O)c1ccccc1Cl)N1CCOC(c2ccccc2)C1 (stereo not given),/,.
Cc1ccc(-c2nsc(C(=O)NCCc3cccs3)c2N)cc1,/,.
COc1ccc(S(=O)(=O)N2CCN(c3ccc(-c4ccncc4)nn3)CC2)cc1C,+,.
Cc1ccc(CNC(=O)Cc2csc(NC(=O)c3ccc[nH]c3=O)n2)cc1,.,.
CC(=O)N1CCc2c(sc(NC(=O)c3ccccc3)c2-c2nc3ccccc3s2)C1,.,/
COc1ccc(Cl)cc1C(=O)NCC(O)(c1cccs1)C1CC1 (stereo not given),+,.
COc1ccc2cc(S(=O)(=O)c3ccc(F)c(C)c3)c(=O)oc2c1,.,/
COC(=O)c1sc2ccccc2c1S(=O)(=O)N(C)CC(=O)Nc1ccc(C)c(C)c1,.,.
CN(C)S(=O)(=O)N1CCN(c2ccc(Nc3ccncc3)nn2)CC1,.,.
O=C(NCC1CCN(Cc2cccs2)CC1)C(=O)Nc1ccc(OC(F)(F)F)cc1,.,.
Cn1c2c(c(=O)[nH]c1=O)C(c1ccc(O)cc1)NC(=O)N2 (stereo not given),.,.
Cc1cc(C)c(S(=O)(=O)N2CCOCC2)c(C)c1N(C)S(C)(=O)=O,.,.
COc1ccc(N2CC(C)Cn3c2nc2c3c(=O)n(CCCc3ccccc3)c(=O)n2C)cc1 (stereo not given),.,/
O=C(Nc1cccc(C(F)(F)F)c1)c1cc(-c2ccccc2)nc2ccccc12,.,/
O=C(Nc1cccc(-c2cnc3n2CCC3)c1)c1cc2ccccc2oc1=O,+,.
COC(=O)c1ccccc1NC(=O)CSc1nccnc1N1CCSCC1,+,.
CN(C)C(CNC(=O)c1c(F)cccc1F)c1cccc2ccccc12 (stereo not given),+,/
CCOC(=O)c1c(SCc2ccccc2)nc(=O)[nH]c1C,+,.
NC(=O)C1Cc2ccccc2N1C(=O)COc1ccc(Cl)cc1Cl (stereo not given),.,.
O=C(Cc1cccs1)Nc1ccc2c(c1)N(C(=O)C1CC1)CC2,.,.
COc1ccc(C(=O)NC(=S)Nc2ccc(S(N)(=O)=O)cc2)cc1Br,.,/

# Assay outcomes from PubChem BioAssay.
